Experimental data as given in PubChem BioAssay AID651725 (National Center for Advancing Translational Sciences (NCATS), 2012).
Among all 360,000 compounds or so, about 2,000 (0.56%) were called active. Another 2% or so got no clear call; they are omitted. Only a selection was taken, and actives are over-represented in it overall. Values without a mark were called inactive. Rule as the data show it: active = activity change below about -65%; inconclusive = mostly about -30% to -63%; inactive = weaker than that.

Each compound was assayed against Homeobox protein SIX1 (Homo sapiens) + Protein phosphatase EYA2 (Homo sapiens) (UniProt Q15475+O00167) (assay: qHTS Assay for Inhibitors of the Six1/Eya2 Interaction). Conditions: AlphaScreen GST-Six1/His-Eya2 binding, biochemical; active compounds read low.
Homeobox protein SIX1 (Homo sapiens) + Protein phosphatase EYA2 (Homo sapiens), sequence (O00167 whole entry, looked up): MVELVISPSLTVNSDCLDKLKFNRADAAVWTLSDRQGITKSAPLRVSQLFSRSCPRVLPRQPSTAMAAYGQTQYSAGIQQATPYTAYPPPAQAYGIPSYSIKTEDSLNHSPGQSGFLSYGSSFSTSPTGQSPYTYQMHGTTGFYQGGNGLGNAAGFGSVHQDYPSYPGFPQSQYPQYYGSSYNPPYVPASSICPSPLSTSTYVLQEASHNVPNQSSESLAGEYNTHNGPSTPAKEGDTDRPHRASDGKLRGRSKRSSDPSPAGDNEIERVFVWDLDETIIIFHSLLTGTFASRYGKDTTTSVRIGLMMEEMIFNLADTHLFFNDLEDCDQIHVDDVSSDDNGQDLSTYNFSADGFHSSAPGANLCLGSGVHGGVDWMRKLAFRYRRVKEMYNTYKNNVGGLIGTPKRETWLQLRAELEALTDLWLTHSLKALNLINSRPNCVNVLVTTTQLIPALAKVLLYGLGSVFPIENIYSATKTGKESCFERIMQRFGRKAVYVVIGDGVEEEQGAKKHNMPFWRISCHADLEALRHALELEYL
Homeobox protein SIX1 (Homo sapiens) + Protein phosphatase EYA2 (Homo sapiens), sequence (Q15475 whole entry, looked up): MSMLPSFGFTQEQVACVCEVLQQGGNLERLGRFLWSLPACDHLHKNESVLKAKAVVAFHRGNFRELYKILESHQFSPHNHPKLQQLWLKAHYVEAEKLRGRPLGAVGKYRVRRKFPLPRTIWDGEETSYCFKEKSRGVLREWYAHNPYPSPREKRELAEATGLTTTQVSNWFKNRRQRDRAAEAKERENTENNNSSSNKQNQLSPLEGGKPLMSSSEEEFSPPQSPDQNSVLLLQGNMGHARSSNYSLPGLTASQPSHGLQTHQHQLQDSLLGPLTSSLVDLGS
How it was run: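 AlphaScreen luminescence read after one hour at 37 °C in darkness. Pin-transferred compounds met GST-Six1 and His-Eya2 protein (5X stock 250 nM/500 nM) plus glutathione donor and Ni-chelate acceptor beads (5X, 50 ug/mL).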
% is scaled to controls: 0 for no effect and ±100 for the full control effect.

SMILES	activity change
C=CCC[C@H](CCCCC)OC(=O)/C=C/[C@H](O)[C@@H](O)C[C@@H](O)CC=C	9.69%
O=[N+]([O-])c1ccc(C=Nc2ccc(Cl)cc2Cl)s1	-73.2% (active)
CCOc1cc(N2CCOCC2)c(OCC)cc1NC(=O)COc1cccc2cccnc12	-66.8% (active)
COC(=O)c1ccc(NC(=O)CSc2nc(N)c(NC(=O)c3ccc(Br)o3)c(=O)[nH]2)cc1	-66.4% (active)
CCOc1ccc(CN2CCN(Cc3ccon3)CC2CCO)cc1 (stereo unspecified)	5.89%
S=C(NN=Cc1ccccn1)Nc1ccccn1	-91.9% (active)
CCOC(=O)N1CCN(C(c2cccnc2)c2ccc3cccnc3c2O)CC1 (stereo unspecified)	-88.9% (active)
COc1ccc(C(=O)C(OP(=O)(OC)OC)c2ccccc2OC)cc1 (stereo unspecified)	2.49%
CC(=O)N1Cc2cc(C(=O)NCc3cccc(F)c3)nc(-c3cccc(C4=CCCC4)c3)c2[C@H]1CCO	-15.8%
O=C(Oc1cccnc1)c1cc2ccccc2oc1=O	-76% (active)
COc1ccc(Cc2nnc(N/N=C/c3ccccc3O)[nH]c2=O)cc1OC	-85.7% (active)
CCCNC(=O)C[C@@H]1CC[C@@H]2[C@H](COC[C@H](O)CN2C(=O)c2cc(Cl)cc(Cl)c2)O1	9.3%
CCOC(CNC(=O)C1CCN(S(=O)(=O)c2ccc3nc4c(c(C(=O)O)c3c2)CC(C)CC4)CC1)OCC (stereo unspecified)	-16.3%
O=C(C(=O)N1CCC(c2ccccc2)CC1)c1ccccc1	-2.34%
O=C(NC1CCCC1)C1c2ccccc2OCC(=O)N1CC(F)(F)F (stereo unspecified)	-3%
O=C(CN1C(=O)c2cccc3cccc(c23)C1=O)N1CCCCC1	2.22%
NC(=S)NN=Cc1ccc(OC(=O)COc2cc(Cl)c(Cl)cc2Cl)cn1	-93.5% (active)
CO[C@@H]1CN(C)C(=O)c2cc(NC(=O)Nc3cc(F)ccc3F)ccc2OC[C@H](C)N(C(=O)c2ccccn2)C[C@@H]1C	-5.82%
O=C(NCCc1ccco1)c1nn(Cc2ccccc2)c(=O)c2ccccc12	-4.25%
Clc1ccc(-c2nc3ccccn3c2CN2CCSCC2)cc1	-7.53%
O=C(NC1CCCCC1)C(c1cc2ccccc2o1)n1c(=O)c(-c2ccco2)nc2ccccc21 (stereo unspecified)	6.65%
COc1ccc(Cc2nnc(SCC(=O)Nc3ccc(C)c(Cl)c3)[nH]c2=O)cc1	6.59%

SMILES	activity change
O=C(NCCCc1ccccc1)C(=O)NCC1OCCN1S(=O)(=O)c1ccccc1 (stereo unspecified)	5.49%
CN(C)C=NC(=O)c1cccn1-c1ncc(C(F)(F)F)cc1Cl	7.6%
Cn1c(SCC(=O)Nc2ccc(Cl)cc2)nc(O)cc1=O	7.12%
CC(C)N1C(=O)c2ccccc2NC(=O)C1C(=O)NCc1cccs1 (stereo unspecified)	0%
COCCNC(=O)CSc1nc(N)c(NC(=O)c2ccco2)c(=O)[nH]1	2.42%
C/C(=N/NC(=O)c1ccn(C)n1)c1ccncc1	5.19%
O=C1NC[C@H](Cc2ccc(O)cc2)N(C[C@@H]2CCCN2C[C@H](Cc2ccccc2)N2C[C@H](Cc3ccccc3)N(CC3CCCCC3)C(=O)C2=O)C1=O	9.57%
O=C(Nc1ccc(C(=O)O)cc1)/C(=C/c1ccc([N+](=O)[O-])cc1)NC(=O)c1ccccc1	-4.68%
CN(C)N=Nc1ccc2nc[nH]c2c1	-72.7% (active)
CCN(CC)c1ccc(/C=N/NC(=O)c2cnccn2)c(O)c1	-91.7% (active)
O=C(Oc1ccc(C(=S)N2CCOCC2)cc1)c1ccc(F)cc1	-91.7% (active)
COc1ccc(/C=N/NC(=O)C2CC2)c(OC)c1OC	3.31%
O=C(NCCN1CCOCC1)Nc1cccc(Cl)c1	3.67%
COC(=O)C[C@H]1C=C[C@H](NC(=O)c2ccc(F)cc2)[C@@H](CO)O1	7.11%
O=S(=O)(NCc1ccccc1)c1ccc(S(=O)(=O)N2CCCC2)cc1	0%
O=C1CCC/C(=N\NC(=O)NC2CCCCC2)C1	4.54%
CC(=O)/C(=N\Nc1ccc(Cl)cc1Cl)Sc1cccc2cccnc12	-91.1% (active)
CC1CCN(S(=O)(=O)c2ccc3[nH]c(=O)ccc3c2)CC1	-0.516%
Cc1ccc(S(=O)(=O)N(C)c2ccc(OCC(=O)OCc3ccc(C#N)cc3)cc2)cc1	5.43%
COc1cc(/C=N/NC(=O)c2cccnc2)ccc1OC(=O)c1cccc(Br)c1	-6.91%
O=c1ccc2c(-c3ccccc3S(=O)(=O)O)c3ccc(O)c(O)c3oc-2c1O	-87.1% (active)
O=c1nc2s/c(=C\c3ccco3)c(=O)n2nc1Cc1ccccc1	-82.8% (active)

SMILES	activity change
CCOC(=O)c1sc(/N=C/C2=C(O)CC(C)(C)CC2=O)c(C(=O)OCC)c1C	-0.173%
COc1ccc(C(=O)Nc2c(N)nc(SCC(=O)Nc3ccc(C(C)=O)cc3)[nH]c2=O)cc1	-14.2%
CCOC(=O)N1CCN(C(=O)C[C@@H]2C[C@@]3(C(=O)OC)CC(C)(C)CC=C3N(Cc3ccco3)C2=O)CC1	-1.81%
COc1cccc(-n2c(SCC(=O)NC3CCS(=O)(=O)C3)nc3ccccc3c2=O)c1 (stereo unspecified)	-0.378%
Cc1ccc(S(=O)(=O)N(CC(=O)N/N=C/c2ccc(F)cc2)c2cccc3cccnc23)cc1	-0.495%
Cc1ccc(S(=O)(=O)NC2CCCCCC2)cc1	8.84%
O=C(CNC(=O)c1cccnc1)N/N=C/c1cc(Br)c(O)c(Br)c1	-6.06%
COc1ccc(NC(=O)CCC(=O)Nc2cc(OC)c(NC(=O)c3ccco3)cc2OC)c(OC)c1	-72.1% (active)
Cn1cnc(S(=O)(=O)N2C[C@@H](O)COC[C@@H]3O[C@H](CC(=O)NC4CCC4)CC[C@H]32)c1	-0.831%
COc1ccc(S(=O)(=O)N[C@@H]2C=C[C@@H](CC(=O)N3CCc4ccccc4C3)O[C@@H]2CO)cc1	-3.17%
CCCCCNC(=O)C(c1ccc(OC)cc1)n1c(=O)c(-c2ccccc2)nc2ccccc21 (stereo unspecified)	5.06%
O=C(Nc1cccnc1)c1cc2cc(Br)ccc2oc1=O	17.5%
COC(=O)[C@]12CCCCC=C1N(Cc1ccc(Cl)cc1Cl)C(=O)[C@H](CC(=O)NCc1cccc3ccccc13)C2	-10.1%
CCCCNS(=O)(=O)c1ccc2nc(SCC(=O)Nc3cc(C)cc(C)c3)[nH]c2c1	-4.15%
CC(=NNC(=O)c1ccc2nc[nH]c2c1)c1ccc(Br)cc1	0.936%
O=C1OCCOC2CCCc3oc(-c4ccccc4)c1c32 (stereo unspecified)	-10.5%
Cn1c(SCC(=O)c2ccc(F)cc2)nnc1-c1ccccn1	3.69%
Cc1cc([N+](=O)[O-])c(N2CCC[C@@H]2C(=O)O)c([N+](=O)[O-])c1	7.42%
Cc1cc([N+](=O)[O-])c(NC2CCCCC2)c([N+](=O)[O-])c1	-69.3% (active)
CCc1ccc(Oc2coc3cc(OC(=O)c4cc5ccccc5oc4=O)ccc3c2=O)cc1	-6.39%
N#Cc1ccc(C(C(=O)NCc2ccccc2)n2c(=O)c(-c3ccco3)nc3ccccc32)cc1 (stereo unspecified)	2.42%
CC1(C(=O)NCc2ccccc2)CN(S(C)(=O)=O)CC(=O)N1CC(F)(F)F (stereo unspecified)	2.8%

SMILES	activity change
Cc1ccccc1CN1C(=O)CSCC1(C)C(=O)Nc1c(C)cccc1C (stereo unspecified)	-3.18%
CCOC(=O)[C@]12CCC=C1N(CCC1=CCCCC1)C(=O)[C@H](CC(=O)NCc1ccc(C)o1)C2	-7.25%
CCN(CC)CCn1c(/N=C/c2cc(Br)ccc2O)nc2ccccc21	4.55%
O=S1(=O)CC(N2CCN(Cc3ccccc3F)CC2)CN1Cc1cn(Cc2cccc(C(F)(F)F)c2)nn1 (stereo unspecified)	1.67%
CC1(C)NC(=O)N(CC(=O)Nc2ccc(-c3ccccc3)cc2)C1=O	5.24%
Cc1cc(NC(=O)c2ccccc2C)no1	9.99%
CCOC(=O)N1CCN(C(=O)COc2ccc3oc4c(c3c2)CCCC4)CC1	-10.2%
O=C(C(=O)N1CCN(c2ccccc2)CC1)c1ccc2c(c1)OCO2	9.9%
CCC(c1nc2ccccc2[nH]1)n1c(=O)c(-c2cccs2)nc2ccccc21 (stereo unspecified)	9.68%
COc1ccc2c(c1)c(C(=O)N/N=C/c1cccs1)c(C)n2C	-4.11%
O=c1[nH]c2cccnc2n(CCNc2ncc(C(F)(F)F)cc2Cl)c1=O	5.43%
CC1CCCCC1NC(=O)COc1ccc(C#N)cc1 (stereo unspecified)	-10.9%
CCOC(=O)c1c(C)oc2cc(Br)c(OCC(N)=O)cc12	5.69%
O=C1NC[C@H](CCCCN2C[C@H](Cc3ccc(O)cc3)N(CC3CCCCC3)C(=O)C2=O)N(CCc2ccccc2)C1=O	3.83%
CCOC(=O)c1c(C)oc2ccc(OCC(=O)N(CC)CC)cc12	-68.9% (active)
C=C1C(=O)OC2C1CCC(C)=CCCC1(C)OC21 (stereo unspecified)	10.7%
Cc1ccc2cccc([N+](=O)[O-])c2n1	-20.1%
COC(=O)[C@]12CCCCC=C1N(Cc1ccc3c(c1)OCO3)C(=O)[C@H](CC(=O)N1CCOCC1)C2	7.68%
C[C@H](NC(=O)[C@@H]1CCCN1C(=O)[C@@H]1CCCN1C(=O)c1ccccc1)c1ccccc1	0.523%
O=C(NCCc1ccccc1)/C(=C\c1ccc([N+](=O)[O-])cc1)NC(=O)c1ccccc1	2.96%
